Source: PubChem (National Center for Advancing Translational Sciences (NCATS))
Tau ThT inhib: inhibitors of human tau fibril formation, thioflavin T binding; P10636; 2.1% of 270,000 active; recombinant tau K18 P301L, heparin-induced fibrillization, ThT fluorescence; Potency, µM (series often up to 57.4 µM), for inactives: top-dose activity, negative = inhibition, hits mostly inhibitors; also: nearly all actives have a fitted effect of over 55% in size
Target sequence (P10636 561-689 P618L limits assumed): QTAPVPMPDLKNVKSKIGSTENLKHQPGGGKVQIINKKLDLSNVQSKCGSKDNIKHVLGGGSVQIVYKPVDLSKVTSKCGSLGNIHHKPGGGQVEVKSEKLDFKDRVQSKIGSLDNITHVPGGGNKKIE
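Aggregation was driven by heparin (20 uM final) acting on recombinant tau […] bearing P301L in 100 mM sodium acetate pH 7; fibrils were detected with Thioflavin T.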
GoLoco inh red: blocks human Gai1 binding to RGS12 GoLoco peptide, red readout; Gai1:RGS12 GoLoco peptide FP, rhodamine, 10 min; P63096; Potency, µM (doses to about 61.6 µM), for inactives: at the top dose activity, negative = inhibition, most hits filed as inhibitors; 0.44% of 230,000 active; AID 880; active = well fitted inhibition curve with a large enough effect, not every such curve was filed as active; inactive = no such curve, though single readings can be large or run the other way; also: nearly all actives have a fitted effect of over 30% in size
Target sequence (P63096 whole entry, looked up): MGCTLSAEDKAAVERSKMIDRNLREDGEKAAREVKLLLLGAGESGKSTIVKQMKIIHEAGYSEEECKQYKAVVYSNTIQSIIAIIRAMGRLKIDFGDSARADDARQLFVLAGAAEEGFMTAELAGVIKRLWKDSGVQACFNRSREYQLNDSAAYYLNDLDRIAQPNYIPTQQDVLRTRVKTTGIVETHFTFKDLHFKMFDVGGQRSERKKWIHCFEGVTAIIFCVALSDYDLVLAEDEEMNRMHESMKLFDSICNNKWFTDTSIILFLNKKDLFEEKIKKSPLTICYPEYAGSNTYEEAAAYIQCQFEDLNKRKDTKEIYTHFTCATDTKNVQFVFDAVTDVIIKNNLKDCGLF
TRb-SRC2 inh: disrupts binding of human TR beta to SRC2; P10828; TRbeta-SRC2 peptide binding, fluorescence polarization; receptor liganded with 1 µM T3; Potency, µM (doses to about 106 µM), for inactives: at the top dose activity change, negative = inhibition, hits mostly inhibitors; 0.065% of 280,000 active; AID 1469;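 also: plate controls were bound peptide for no effect and peptide without receptor for full effect; nearly all actives have a fitted effect of over 50% in size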
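Assay buffer: 20 mM Tris-HCl, 100 mM NaCl, 10% glycerol, 1 mM EDTA, 0.01% NP-40, 1 mM DTT, 1 uM T3, 5% DMSO; TRb LBD 0.6 uM, Texas Red SRC2 20 nM; FP after 5 hr.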
Tau fibril FP: inhibitors of human tau fibril formation; P10636; K18 P301L tau heparin fibrillization, Alexa594 FP, 6 h; Potency, µM (doses to about 57.7 µM), inactives show at the top dose activity, negative = inhibition, actives largely listed as inhibitors; 0.39% of 280,000 active; also: nearly all actives have a fitted effect of over 55% in size
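Recombinant K18 P301L […], labeled with Alexa 594 at 0.24 uM over 15 uM unlabeled; heparin inducer 20 uM final; 37 C, 6 hr; FP endpoint.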
Tau fluor counter: counter-screen for tau fibril formation inhibitors | tau K18 P301L (four-repeat tau fragment) Alexa594 fluorescence, heparin fibrillization | Potency, µM (doses to about 57.7 µM), without a hit: top-dose activity change, negative = decrease | 0.93% of 280,000 active; also: nearly all actives have a fitted effect of over 55% in size
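Human K18 P301L tau (15 uM unlabeled plus 0.24 uM Alexa 594-labeled, final) in 100 mM sodium acetate pH 7 was mixed with compound and 20 uM heparin and incubated 6 hr at 37 C.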
TR SRC2 fluor cs: alters Texas Red total fluorescence, flagging assay interference. TRb/SRC2 Texas Red total fluorescence interference. Potency, µM (series often up to 106 µM), inactives show at the highest dose fluorescence change, negative = quenching. 0.29% of 280,000 active; active = well fitted curve in either direction with a large enough effect; inconclusive = small, poorly fitted or top-dose-only effect
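Human TRb ligand-binding domain at 0.6 uM with 20 nM Texas Red SRC2 peptide in Tris buffer containing 1 uM T3 and 5% DMSO, incubated with compound 5 h at ambient temperature. Total fluorescence (555/632 nm) calculated as parallel + 2 × perpendicular.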
Starred values were filed as active, the others as inactive; ? = inconclusive; · = no result given; [ ] = dose if it differs, or a comment. Rows were chosen to be rich in hits. Some 3.2% of all compounds tested hit in one or more screens of this group. Unless noted, calls follow the shape of the dose curve; as a rule, active = well fitted curve in the direction sought with a large enough effect; inconclusive = small, poorly fitted or top-dose-only effect, or another doubt; inactive = no such curve, though single readings can be large; an effect the other way counts as inactive or inconclusive. Unless noted, % is scaled to controls: 0 for no effect and ±100 for the full control effect; potency is read from the fitted curve at half-maximal effect.

SMILES	Tau ThT inhib	GoLoco inh red	TRb-SRC2 inh	Tau fibril FP	Tau fluor counter	TR SRC2 fluor cs
COc1ccccc1OCC(=O)OC/C(O)=C(\C#N)c1nc2ccccc2[nH]1	0%	75%	?	6%	-6%	2.5µM*[quencher]
Cc1cccc(NC(=O)c2sc3nc4c(c(-c5cccs5)c3c2N)CN(C)CC4)c1	16µM*	42%	-2%	?	28µM*[quencher]	0%
Cc1cc2ccccc2n1CCNC(=O)C(C)Oc1ccccc1 (stereo unspecified)	?	14%	50µM*	?	-6%	?
Cc1cc(N)ccc1N=Nc1c(C)n(C)n(-c2ccccc2)c1=O	?	8%	8%	5%	-15%	1%
COc1ccc(-n2ncc3c2ncn2nc(COc4ccc(Cl)cc4)nc32)cc1	?	·	-8%	4%	0%	7%
Cc1noc(NS(=O)(=O)c2ccc(N/C=C\C(=O)c3cccc4ccccc34)cc2)c1C	10µM*	14%	-2%	-5%	-16%	-7%
O=C1N=C(N2CCN(c3ccccc3)CC2)S/C1=C\c1ccco1	14µM*	3%	4%	-9%	-18%	-14%
COc1cc2oc(=O)cc(-c3ccc(-c4ccc(O)cc4)cc3)c2c(OC)c1OC	?	-19%	5%	?	10µM*[quencher]	1%
C[C@H]1C(c2ccccc2)=NN(c2ccccc2)[C@@H]1CO	?	20%[88.7 µM]	-2%[201 µM]	?	?	1%[201 µM]
CC1(C)C=Cc2c(c3c(c4c(=O)c(-c5ccc(O)cc5)coc24)OC(C)(C)CC3)O1	?	1%	4%	?	?	-1%
CCCCCC1CCC(=O)O1 (stereo unspecified)	·	·	7%[201 µM]	·	·	-4%[201 µM]
COc1ccc2nc(NC3=NCCC3)sc2c1	-12%	-4%	-3%	4%	-2%	-6%
COc1ccc(CCN=Cc2c(C)[nH]n(-c3ccc([N+](=O)[O-])cc3)c2=O)cc1OC	?	10%	-3%	-15%	-15%	-4%
Cc1nc(NC(=O)c2ccccc2)sc1-c1csc(NCCc2ccccc2)n1	16µM*	20%	17%	?	16µM*[quencher]	9%
N#Cc1cccc(NC(=O)CSc2ccc3c4c(cccc24)C(=O)c2ccccc2-3)c1	?	11µM*	10%	-14%	?	2%
O=C(OCC(=O)c1c[nH]c2ccccc12)c1ccc([N+](=O)[O-])s1	-4%	13%	-1%	-13%	-10%	-4%
O=C(CNS(=O)(=O)c1ccccc1)OCC(=O)c1ccc([N+](=O)[O-])cc1	25µM*	2%	-2%	?	-19%	-1%
Brc1ccc2[nH]c3c(N4CCc5ccccc5C4)ncnc3c2c1	-16%	57%	12%	10%	11µM*[quencher]	1%
N#Cc1cc2c(nc1SCc1nc3ccccc3[nH]1)CCC2	6.3µM*	9%	2%	12%	?	-11%
Cc1cc(O)c(C(C)C)cc1N=Nc1ccccc1C(=O)O	6.3µM*	76%	4%	-2%	-23%	-8%
CCOC(=O)c1cc2c(ccn2C)n1CC(=O)Nc1ccc(F)cc1	28µM*	18%	0%	?	?	-10%
Cc1cc(N(CCO)CCO)ccc1N=Nc1cc(F)ccc1F	10µM*	12%	1%	14%	?	-2%
